Test results: PubChem BioAssay (NCATS)
Results filed as inconclusive are left out. Activity calls are given as the source filed them. The call rests on the fitted dose curve. Square brackets hold non-standard residues; d marks the D form. Peptide text beside a SMILES is read from it. Nle = CCCC[C@H](N)C(=O)O

Experiment: Confirmatory qHTS for VERO E6 Cytotoxicity Assay: Counterscreen for SARS-CoV-2 CPE Assay (AID 1508605); further: nearly all actives have a fitted effect of over 60% in size
Conditions: cell viability luminescence; series mostly up to 20 µM; activity change, negative = cytotoxic: at the top concentration
On the % scale 0 is the no-effect control and ±100 the full control effect; potency means the concentration at half of the fitted maximal effect.

| Structure (SMILES) | activity change, negative = cytotoxic | Potency |
| --- | --- | --- |
| COc1cc(-n2cnc3cc(-c4ccc(Cl)cc4)sc3c2=O)ccc1OCCN1CCCC1 | -16.3% (inactive) | – |
| CCC(C)CNCC(=O)N1CCc2sccc2C1COc1cccc(C)c1 (configuration not stated) | -17.3% (inactive) | – |
| CO[C@H]1/C=C\C=C(\C)C(=O)NC2=CC(=O)C(NCCN(C)C)=C(C[C@@H](C)C[C@H](OC)[C@H](O)[C@@H](C)/C=C(/C)[C@@H]1OC(N)=O)C2=O | – | 5.62 µM (active) |
| COc1cc(N(C)CCN(C)C)c(N)cc1Nc1nccc(-c2cn(C)c3ccccc23)n1 | -7.12% (inactive) | – |
| CC(C)(C[C@@](O)(Cc1cc2ccncc2[nH]1)C(F)(F)F)c1cc(F)ccc1O | -24.4% (inactive) | – |
| C=C1C(=O)O[C@H]2C3=C(C)CCC[C@]3(C)C(=O)C[C@@H]12 | – | 10 µM (active) |
| CC(C)(C)c1ccc(C(=O)Nc2cc(Cl)c(Br)cc2C(=O)O)cc1 | – | 10 µM (active) |
| Cc1ccc(-c2c(C(=O)CCl)n(CCCO)c3ncnc(N)c23)cc1 | -16.4% (inactive) | – |
| CC1=CC2OC3CC(O)[C@@](C)(C34CO4)[C@@]2(C)C(O)C1=O (some centres not stated) | – | 3.55 µM (active) |
| CSc1ccc(C(=O)/C=C/c2cc(C)c(OC(C)(C)C(=O)O)c(C)c2)cc1 | -15.5% [at 40 µM] (inactive) | – |
| CC1(C)CC[C@]23CO[C@@]4(CCC5[C@@]6(C)CC[C@H](O[C@@H]7OC[C@H](O[C@@H]8O[C@H](CO)[C@@H](O)[C@H](O)[C@H]8O[C@@H]8OC[C@@H](O)[C@H](O)[C@H]8O)[C@H](O)[C@H]7O[C@@H]7O[C@H](CO)[C@@H](O)[C@H](O)[C@H]7O)[C@@](C)(CO)C6CC[C@@]5(C)[C@]4(C)C[C@H]2O)[C@@H]3C1 (some centres not stated) | – | 3.03 µM (active) |
| COc1ccc(-c2csc(NC(=O)[C@H]3CCCCN3S(=O)(=O)c3ccc(C)cc3)n2)cc1 | 4.47% (inactive) | – |
| C[C@@H]1CN(CC(=O)N2CC(C)(C)c3ncc(Cc4ccc(F)cc4)cc32)[C@@H](CN2CCOC[C@H]2C)CN1 | -11.4% (inactive) | – |
| CCCc1cc(C)[nH]c(=O)c1CNC(=O)c1cc(-c2ccnc(N3CCN(C)CC3)c2)cc2c1cnn2C(C)C | -18.7% (inactive) | – |
| COc1cc(NC(=O)Nc2cccc(CNC(=O)O[C@H]3CCOC3)c2)ccc1-c1cnco1 | -14.1% (inactive) | – |
| Cc1nc(C)c(CN2CCN(C(c3ccc(F)cc3)c3ccc(F)cc3)CC2)nc1C | -2.61% (inactive) | – |
| CCN(CC)CC1CCN(c2ncc3ncnc(Nc4ccc(F)c(Cl)c4)c3n2)CC1 | – | 11.2 µM (active) |
| O=C(/C=C/c1ccccc1)NC(NC(=S)Nc1cccc2cccnc12)C(Cl)(Cl)Cl (configuration not stated) | -15.1% (inactive) | – |
| C[C@@H]1O[C@@H](O[C@@H]2[C@@H](O)[C@H](O[C@@H]3[C@@H](O)[C@@H](O)[C@H](O[C@H]4[C@H](OC(=O)[C@]56CCC(C)(C)C[C@H]5C5=CCC7[C@@]8(C)C[C@H](O)[C@H](O[C@@H]9O[C@@H](C)[C@H](O)[C@@H](O)[C@H]9O)[C@@](C)(CO)C8CC[C@@]7(C)[C@]5(C)C[C@H]6O)O[C@H](C)[C@H](O)[C@@H]4O)O[C@H]3C)OC[C@H]2O)[C@H](O)[C@H](O)[C@H]1O (some centres not stated) | – | 1.91 µM (active) |
| CC1OC2OC3C(OCC(O)C3O)OC(=O)C34CCC(C)(C)CC3C3=CCC5C6(C)CC(O)C(OC7OC(CO)C(O)C(O)C7OC7OCC(OC(=O)CC(C)(O)CC(=O)OC1C(OC1OCC(O)C(O)C1O)C2O)C(O)C7O)C(C)(CO)C6CCC5(C)C3(C)CC4O (configuration not stated) | – | 1.56 µM (active) |
| COc1cc2nc(N3CCC(N4CCCCC4)CC3)nc(NC3CCCCCC3)c2cc1OC | – | 6.31 µM (active) |
| C/C=C(\C)C(=O)OC1C(C)C2(O)C3C=C(C)C(=O)C3CC(CO)=CC2C2C(C)(C)C12OC(C)=O (configuration not stated) | -11% [at 10 µM] (inactive) | – |
| CCC(C)C(=O)OC12C(OC(C)=O)C(C)C3(O)C(C=C(CO)CC4(O)C(=O)C(C)=CC43)C1C2(C)C (configuration not stated) | -11% [at 10 µM] (inactive) | – |
| CC(C)c1cccc2c(-c3ccccc3)cc(-c3ccc(-c4ccc(C(=O)O)cc4)[nH]3)nc12 | -28% (inactive) | – |
| CCCC[C@@H](C=O)NC(=O)[C@H](CC(C)C)NC(=O)[C@H](CC(C)C)NC(C)=O (Ac-Leu-Leu-[Nle]-aldehyde) | -5.12% (inactive) | – |
| C=C1Cc2c(Cl)cc3[nH]c4c5c3c2[C@@]2(O)[C@@H]1C[C@@H]2C(C)(C)O[C@H]5C1CC[C@@]2(O)[C@@]35O[C@@H]3[C@H]3OC(C)(C)[C@H]3O[C@H]5CC[C@]2(C)[C@@]41C (some centres not stated) | -15.6% [at 6.64 µM] (inactive) | – |
| CC1CCN(C(c2ccc(F)cc2)c2ccc(C(C)C(=O)O)cc2-c2ccc(C(F)(F)F)cc2)CC1 (configuration not stated) | – | 11.2 µM (active) |
